PfGluPho inh: PfG6PD (Plasmodium falciparum) enzyme inhibition; PfGluPho enzyme, NADPH resazurin-diaphorase fluorescence; inhibition, % at 20 µM; 350,000 compounds, 0.78% hits;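 active means inhibition reaching at least a set limit at 20 µM in the primary screen, cut at about 59% in these data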
M18AAP inhibitor: PfM18AAP enzyme inhibition. recombinant PfM18AAP, H-Glu-NHMec fluorogenic cleavage. inhibition, % at 7.35 µM. 290,000 compounds, 1.2% hits;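 active means inhibition above the campaign mean inhibition over all tested compounds plus 3 SD, cut at about 28% in these data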
ALR inh: human ALR oxidase inhibition via reduced H2O2 | P55789 | purified ALR, DTT oxidation, H2O2 HRP-luminol luminescence | inhibition, % (concentration not given with the values) | 290,000 compounds, 3.8% hits | AID 485317;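 active means mean replicate inhibition above about 79%, with every replicate also reaching it, limit read from the data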
Cardio protect: modulators protecting cardiomyocytes from myocardial damage. H9c2 cardiomyocytes, H2O2 injury protection, ATPLite, 2 h. protection from H2O2 cell death, % at 20 µM. 360,000 compounds, 0.63% hits;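 active means compounds giving at least 50% protection of heart cells from peroxide-induced death in the single-dose screen, raw or plate-pattern-corrected value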
PHOSPHO1 inh: blocks human PHOSPHO1 phosphatase activity; Q8TCT1; 290,000 compounds, 1.1% hits; AID 1565; recombinant PHOSPHO1, absorbance phosphatase assay; inhibition, % at 13.3 µM; in the data active means inhibition above about 60%
Target sequence (Q8TCT1 whole entry, looked up): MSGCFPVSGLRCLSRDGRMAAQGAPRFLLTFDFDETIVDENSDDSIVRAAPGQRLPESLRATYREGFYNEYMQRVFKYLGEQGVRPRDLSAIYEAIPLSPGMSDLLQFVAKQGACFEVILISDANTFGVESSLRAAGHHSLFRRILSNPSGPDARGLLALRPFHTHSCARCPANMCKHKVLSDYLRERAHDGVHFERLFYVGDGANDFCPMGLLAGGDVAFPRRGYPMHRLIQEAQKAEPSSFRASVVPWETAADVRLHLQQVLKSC
Of the large screens only hits and unclear results are named; the others gave an inactive call. In the library only some 5.6% were active in any assay of this set; here they are far more common.

CCCCCC#CCC#CCC#CCC#CCCCC(=O)O	PHOSPHO1 inh 79 (no result: PfGluPho inh, ALR inh, Cardio protect)
Cc1cnc(C(=O)OCc2ccc(Br)cc2)cn1	none (no result: ALR inh)
CC1(C)Cc2c(c(-c3ccccc3)nc3sc4c(=O)[nH]c(=S)[nH]c4c23)CO1	none (no result: ALR inh, Cardio protect)
COc1ccc(S(=O)(=O)N2CCCCC2)cc1NC(=O)CCOc1cc(C)ccc1C	none (no result: M18AAP inhibitor, PHOSPHO1 inh)
COc1cccc(S(=O)(=O)N(C)C[C@@H]2OCc3cnnn3CCCC(=O)N([C@@H](C)CO)C[C@H]2C)c1	none (no result: M18AAP inhibitor, ALR inh, PHOSPHO1 inh)
CCn1cc(CN2CCCC(C(=O)Nc3ccc(-c4cscn4)cc3)C2)cn1 (stereo not given)	none
Cn1c(N)c(C(=O)CCl)c(=O)n(Cc2ccccc2)c1=O	ALR inh 99.1
CCN(CC)CCCCN1c2ccccc2Sc2ccccc21	ALR inh 99.0
CC1(C(=O)NS(=O)(=O)c2cccc(F)c2)CCN1C(=O)Cc1cccc2ccccc12 (stereo not given)	none (no result: PfGluPho inh, M18AAP inhibitor, ALR inh, PHOSPHO1 inh)
O=C(NCCNC(=O)Nc1ccc(Cl)cc1)Nc1ccc(Cl)cc1	none (no result: M18AAP inhibitor, ALR inh, PHOSPHO1 inh)
CC(=O)n1c(=O)c2ccccc2c(=O)n1-c1ccccc1	ALR inh 97.9 (no result: PHOSPHO1 inh)
CCOC(=O)c1c(NC(=O)CSc2nnc(CNc3ccc(Cl)cc3)o2)sc(C)c1C	ALR inh 84
COC(=O)c1ccc(CSc2nnc(Nc3ccccc3OC)s2)o1	PHOSPHO1 inh 67.3 (no result: Cardio protect)
Cc1ccc2c(c1)-c1ccccc1S(=O)(=O)N2	ALR inh 95
CC1C=CCC2C(=O)N(c3cc(Cl)ccc3O)C(=O)C12 (stereo not given)	none
COCc1nnc(NC(=O)c2ccc(S(=O)(=O)N(CC(C)C)CC(C)C)cc2)o1	ALR inh 95
COc1ccc(-c2nc(CSCC(=O)NC3CCN(Cc4ccccc4)CC3)c(C)o2)cc1OC	ALR inh 99
CCOC(=O)/C(C#N)=N/Nc1ccccc1OC	none
Cc1c(C(=O)NC2=NCCS2)oc2ccccc12	ALR inh 97
Cc1ccc(S(=O)(=O)N2CC=C(C(=O)NCc3ccc(F)cc3)CC2)cc1	none (no result: PfGluPho inh)
CC1(C)NC(=O)N(CC(=O)OCC(=O)c2ccc(Br)s2)C1=O	none (no result: M18AAP inhibitor, PHOSPHO1 inh)
CC(=O)Nc1ccc(OCC(O)CN2CCN(c3cc(Cl)ccc3C)CC2)cc1 (stereo not given)	none
COc1cccc(/C=N/NC(=O)Cn2ccnc2C)c1	none
COc1ccc(CNc2ccccn2)c(O)c1	none (no result: ALR inh)
Cc1cccc(C(=O)OCC(=O)NC(=O)NC2CCCCC2)c1	none (no result: M18AAP inhibitor, ALR inh, PHOSPHO1 inh)
O=C(NCCSc1ncc(-c2ccc(F)cc2)[nH]1)c1ccco1	none (no result: M18AAP inhibitor, PHOSPHO1 inh)
COc1cccc(C(=O)Nc2nnc(-c3ccccc3)s2)c1OC	none
COc1ccc(C2(CNS(=O)(=O)c3ccccc3)CCOCC2)cc1	PHOSPHO1 inh 64
Cc1ccc(C)c(N2C(=O)CC(Cc3ccccc3)C2=O)c1 (stereo not given)	none
COc1ccc(NC(=S)NNC(=O)c2ccccc2OC(F)F)cc1	PHOSPHO1 inh 73
